Assay [1] is described as follows: qHTS Assay for Lipid Storage Modulators (AID 1519; calls by dose curve; as to activity change, negative = inhibition: % is scaled to controls: 0 for no effect and ±100 for the full control effect). Conditions: Drosophila S3 cells, BODIPY lipid droplet/cell ratio, laser cytometry, cells loaded with oleic acid. An outline of the steps: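 Cells seeded at 5,000 per well were treated with compounds over a concentration series and loaded with oleic acid (400 uM, as added). Lipid droplet fluorescence (488 nm excitation, 500-530 nm channel) was read by laser-scanning cytometry and normalized to 20 uM Triacsin C.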
On the technique in general: In qHTS, concentration-response curves come from the screen itself.

For assay [2], the target named is Alpha-galactosidase A (Homo sapiens) (UniProt P06280). The experiment in a line: Counterscreen for Glucocerebrosidase Inhibitors: qHTS Assay for Human alpha-Galactosidase at pH 4.5 (AID 992). Also: 0% is about no effect. An outline of the steps:
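Fluorogenic 4-MU alpha-D-galactoside (80 uM) hydrolysis, 2 nM enzyme, pH 4.5 citrate buffer + 0.005% Tween-20; 20 min RT; NaOH/glycine pH 10 stop; Ex365/Em440. Compounds titrated 0.7 nM–77 uM; Hill-equation AC50.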
(In general: The purpose of a counterscreen is to sort out artefacts and off-target activity.)

The target of assay [3] is alpha-glucosidase (Oryza sativa, rice) (UniProt Q653V4). The assay is described as follows: Counterscreen for Glucocerebrosidase Inhibitors: qHTS Assay for Rice alpha-Glucosidase at pH 5.0 (AID 997).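 Also: 0% = full activity with enzyme and -100% = basal without enzyme.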 The gist of the method:
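Endpoint fluorogenic assay at pH 5.0: compounds (0.7 nM to 77 uM) titrated against 4 nM rice enzyme and 400 uM 4-MU-alpha-glucoside for 20 min at room temperature; NaOH/glycine stop, read ex 365/em 440 nm, Hill-fitted AC50.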

Assay [4] has as its target Alpha-galactosidase (Coffea arabica) (UniProt Q42656). The experiment in a line: Counterscreen for Glucocerebrosidase Inhibitors: qHTS Assay for Coffee Bean alpha-Galactosidase at pH 5.9 (AID 998).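 Also: plate controls were uninhibited enzyme for no effect and no-enzyme basal signal for full effect.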 An outline of the steps:
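Fluorogenic 4-MU substrate hydrolysis, 80 uM substrate and 2 nM coffee bean alpha-galactosidase, pH 5.9 citrate buffer, 20 min at room temperature, then NaOH/glycine stop. Titration 0.7 nM–77 uM, normalized to no-enzyme and enzyme controls, AC50 via Hill equation.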

Assay [5] is described as follows: Validation of Assay for Modulators of Lamin A Splicing (AID 1459; active = well fitted curve in the direction sought with a large enough effect in the signal ratio; the % refers to the signal ratio;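 also: cells exposed to compound for two days before reading; 0% is about no effect; ratio rise marks activators and ratio drop marks inhibitors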). An outline of the steps:
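Dual-reporter HeLa S3 line (lamin A-EGFP minigene, DsRed2) treated with compounds 48 hrs, 0.5% DMSO final. Endpoint: EGFP/DsRed2 total intensity ratio from laser-scanning microplate cytometry.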

The target in assay [6] is DNA repair nuclease/redox regulator APEX1 (Homo sapiens) (UniProt P27695). The assay is described as follows: qHTS Validation Assay for Inhibitors of the Human Apurinic/apyrimidinic Endonuclease 1 (APE1) (AID 1705;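 also: TAMRA fluorescence gain over two minutes as APE1 cuts a quenched THF abasic duplex; % is scaled to controls: 0 for no effect and ±100 for the full control effect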). The gist of the method: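 Substrate: 50 nM final fluorophore/quencher THF-abasic duplex. Enzyme preincubated with compounds 15 min, RT. Progress derived from fluorescence difference, third minus first kinetic read.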

The target in assay [7] is Endonuclease 4 (Escherichia coli (strain K12)) (UniProt P0A6C1). The experiment in a line: Counterscreen for APE1 Inhibitors: qHTS Validation Assay for Inhibitors of Endonuclease IV (AID 1708). Also: % is scaled to controls: 0 for no effect and ±100 for the full control effect. An outline of the steps:
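The reaction buffer contained 50 mM Tris-HCl pH 7.5, 50 mM NaCl, 2 mM MgCl2, 1 mM DTT and 0.01% Tween-20. Incision of a 50 nM fluorophore/quencher THF substrate by 2 nM enzyme was measured kinetically.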

A short description of assay [8]: Cell Viability - LYMP1-002 - Assay at 24 hr (AID 993). Also: potency is read from the fitted curve at half-maximal effect. The gist of the method: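 Viability was judged from intracellular ATP using a luciferase read-out, following a 24-hour compound incubation at 37 C of lymphoblastoid cells seeded at 2500 per well. Concentration-response data were fitted to the Hill equation for AC50.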
Assay [9] can be described thus: Cell Viability - LYMP1-002 - Assay at 40 hr (AID 994). Also: nearly all actives have a fitted effect of over 60% in size. Also: potency is read from the fitted curve at half-maximal effect. An outline of the steps:
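Concentration-dependent ATP loss after 40 hr treatment at 37 C defined toxicity; AC50 values were obtained by fitting the standard Hill equation.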

The nature of assay [10]: Cell Viability - LYMP2-026 (AID 989).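 Also: cells exposed to compound for 24 h at 37 °C; % is scaled to controls: 0 for no effect and ±100 for the full control effect; nearly all actives have a fitted effect of over 50% in size.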 The gist of the method: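 Acute toxicity screen in complete culture medium, with 24 hr compound exposure at 37 C. Viability read as cellular ATP via luciferase reaction, with tetraoctylammonium bromide (6.4pM to 92 uM) as positive control.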
[11] abbreviates: measured here: cell count channel max response.
Where [12] appears, read: measured here: lipid channel max response.

The values below come from PubChem BioAssay (NCATS).

“And” between values parts separate entries of the source, which are not always exact repeats. Equal entries are not always repeated. Results filed as inconclusive are left out. The source made the active and inactive calls. Unless noted, calls follow the shape of the dose curve; as a rule, active = well fitted curve in the direction sought with a large enough effect; inconclusive = small, poorly fitted or top-dose-only effect, or another doubt; inactive = no such curve, though single readings can be large; an effect the other way counts as inactive or inconclusive.

Alpha-galactosidase (Coffea arabica), sequence (Q42656 whole entry, looked up): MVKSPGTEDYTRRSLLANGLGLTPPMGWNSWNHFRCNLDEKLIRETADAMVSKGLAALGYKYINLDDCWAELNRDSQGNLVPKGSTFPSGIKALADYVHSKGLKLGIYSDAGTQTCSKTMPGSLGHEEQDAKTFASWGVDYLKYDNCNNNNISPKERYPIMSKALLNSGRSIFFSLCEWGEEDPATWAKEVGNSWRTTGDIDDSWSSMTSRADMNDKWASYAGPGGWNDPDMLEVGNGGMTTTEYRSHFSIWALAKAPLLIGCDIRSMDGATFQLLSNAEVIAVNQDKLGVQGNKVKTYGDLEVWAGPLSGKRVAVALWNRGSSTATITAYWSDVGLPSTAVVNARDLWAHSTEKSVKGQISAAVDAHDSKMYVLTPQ
DNA repair nuclease/redox regulator APEX1 (Homo sapiens), sequence (P27695 whole entry, looked up): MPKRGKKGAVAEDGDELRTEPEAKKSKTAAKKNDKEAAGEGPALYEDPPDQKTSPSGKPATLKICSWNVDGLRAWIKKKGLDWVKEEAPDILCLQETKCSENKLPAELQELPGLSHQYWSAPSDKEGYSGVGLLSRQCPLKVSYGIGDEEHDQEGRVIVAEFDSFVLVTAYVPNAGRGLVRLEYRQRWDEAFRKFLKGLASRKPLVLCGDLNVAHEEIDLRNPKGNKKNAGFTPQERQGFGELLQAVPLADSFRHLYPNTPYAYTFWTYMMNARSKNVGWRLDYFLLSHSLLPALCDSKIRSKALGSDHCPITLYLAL
Alpha-galactosidase A (Homo sapiens), sequence (P06280 whole entry, looked up): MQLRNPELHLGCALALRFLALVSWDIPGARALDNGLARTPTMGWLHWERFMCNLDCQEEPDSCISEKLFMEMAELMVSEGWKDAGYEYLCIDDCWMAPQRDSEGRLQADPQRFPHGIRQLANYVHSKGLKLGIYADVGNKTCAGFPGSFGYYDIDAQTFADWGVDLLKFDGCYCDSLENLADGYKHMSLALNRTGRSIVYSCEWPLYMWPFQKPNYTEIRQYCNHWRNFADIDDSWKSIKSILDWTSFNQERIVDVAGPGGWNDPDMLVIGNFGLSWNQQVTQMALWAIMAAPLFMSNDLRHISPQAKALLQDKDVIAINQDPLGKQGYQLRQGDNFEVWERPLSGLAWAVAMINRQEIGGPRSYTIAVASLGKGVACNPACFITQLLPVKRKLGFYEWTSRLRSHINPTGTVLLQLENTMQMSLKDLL

Consider `Cc1ccc(-c2nc3ccc(C)cn3c2CC(=O)N(C)C)cc1`, for which the activity change, negative = inhibition in [1] (at 57.5 µM (top of the series)) is 1.62% (inactive). The max response was found to be 1.87% in assay [1] (setting [11]) and 4.31% in [1] (setting [12]).
Turning to `COc1ccccc1N1CCNCC1`, the molecule was called inactive in assay [2], in assay [3], in assay [4], in [5], in assay [6] and in assay [7]. In addition, the activity change, negative = inhibition in assay [1] (at 57.5 µM (top of the series)) was 3.26% (inactive) and 0.382% (inactive). Further, the max response is 10.9% and -13.3% in [1] (setting [11]); 15.1% and -12.9% in assay [1] (setting [12]).
Take `NCC(CC(=O)O)c1ccc(Cl)cc1` (stereo not given): the result in assay [2], in assay [3], in assay [4], in assay [6] and in [7] was inactive. Besides, the activity change, negative = inhibition in assay [1] (at 57.5 µM (top of the series)) is 7.61% (inactive). Besides, the max response came to 16.5% in assay [1] (setting [11]) and 28.7% in assay [1] (setting [12]).
`CNCCCN1c2ccccc2CCc2ccccc21`: the outcome in assay [4] was inactive. Besides, the activity change, negative = inhibition in assay [1] (at 25.7 µM (top of the series)) is -4.5% (inactive); in [1] (at 57.5 µM (top of the series)) it was 0.465% (inactive). In addition, the max response is -2.23% and 21.3% in assay [1] (setting [11]); -6.66% and 25.9% in [1] (setting [12]).
Take `CCC1(C2=NCCN2)Cc2ccccc2O1` (stereo not given): the call in assay [6] and in assay [7] was inactive.
For the molecule `O=c1[nH]c2ccccc2n1CCCN1CCC(n2c(=O)[nH]c3cc(Cl)ccc32)CC1`, the call in assay [2], in assay [3], in assay [6] and in assay [7] was inactive.
Regarding `CCCN1CCC[C@@H]2Cc3[nH]ncc3C[C@H]21`, the molecule was called inactive in assay [2] and in assay [3]. Also, the activity change, negative = inhibition is -0.566% (inactive) in [1] (at 25.7 µM (top of the series)) and -0.922% (inactive) in assay [1] (at 57.5 µM (top of the series)). The max response was -11.1% and 10.4% in assay [1] (setting [11]); -11.8% and 9.61% in assay [1] (setting [12]).
Regarding `O=[N+]([O-])c1cc([As](=O)(O)O)ccc1O`, the activity change, negative = inhibition was 0.724% (inactive) in assay [1] (at 25.7 µM (top of the series)) and 3.89% (inactive) in assay [1] (at 57.5 µM (top of the series)). Moreover, the max response in [1] (setting [11]) is -1.97% and 10%; in assay [1] (setting [12]), 0.435% and 19.2%.
As to `C=C(C)[C@H]1Cc2c(ccc3c2O[C@@H]2COc4cc(OC)c(OC)cc4[C@@H]2C3=O)O1`, the molecule was called inactive in [6] and in assay [7].
In the case of `CC(C)CC(N(C)C)C1(c2ccc(Cl)cc2)CCC1` (stereo not given), the activity change, negative = inhibition in assay [1] (at 57.5 µM (top of the series)) is 0.545% (inactive). In addition, the max response in assay [1] (setting [11]) amounted to 5.29%; in [1] (setting [12]), 6.62%.
Consider `CCCC(CCC)C(=O)O`, for which, in assay [4], the molecule was called inactive.
Consider `CN(C)CCC[C@@]1(c2ccc(F)cc2)OCc2cc(C#N)ccc21`, for which the result in assay [4] was inactive.
Turning to `Clc1ccc(COC(Cn2ccnc2)c2ccc(Cl)cc2Cl)cc1` (stereo not given), in assay [8], the Potency result was “inactive”. Further, the Potency in assay [9] was 50.1 µM (active).
Take `Nc1nc2c(ncn2COC(CO)CO)c(=O)[nH]1`: the molecule was called inactive in assay [4].
On the same count and under the same terms, under `CC(=O)N[C@@H](CS)C(=O)O` stands “inactive”.
Turning to `OCCOc1ccccc1`, the call in assay [10] was inactive. In addition, the Potency entry in assay [8] and in [9] was “inactive” throughout.
As to `CN(C)CCC=C1c2ccccc2C=Cc2ccccc21`, the result in assay [4] was inactive.
For the molecule `Cc1ncc(CNC(=O)N(CCCl)N=O)c(N)n1`, the molecule was called inactive in [2], in assay [3], in [4], in [6] and in assay [7].
Consider `O=C(CCCN1CCC(O)(c2ccc(Cl)cc2)CC1)c1ccc(F)cc1`, for which the molecule was classed as inactive in assay [4].
Consider `N[C@@H](Cc1ccc(N(CCCl)CCCl)cc1)C(=O)O`, for which the Potency result in assay [8] and in assay [9] was “inactive” in each case.
As for `CN[C@H]1CC[C@@H](c2ccc(Cl)c(Cl)c2)c2ccccc21`, the outcome in [4] was inactive.
Regarding `CC(=O)Oc1ccccc1C(=O)Nc1ncc([N+](=O)[O-])s1`, the Potency in assay [8] and in [9] was 39.8 µM (active) each time.
Turning to `Nc1nc(N)c2nc(-c3ccccc3)c(N)nc2n1`, the call in [4] was inactive.
With `COc1cc(Cc2cnc(N)nc2N)cc(OC)c1OC`, in [4], the result was inactive.
As for `N[C@@H]1C[C@H]1c1ccccc1`, the molecule was classed as inactive in [2], in assay [3] and in [4].
For the molecule `COc1ccc(Cc2nccc3cc(OC)c(OC)cc23)cc1OC`, the call in [4] and in assay [6] was inactive.
For `Cc1c(OCC(F)(F)F)ccnc1CS(=O)c1nc2ccccc2[nH]1` (stereo not given), the outcome in assay [4] was inactive.
For `c1ccc(C2CC2)c(OCC2=NCCN2)c1`, the molecule was classed as inactive in assay [2], in assay [3], in assay [4], in [6] and in [7].
As to `O=C(c1ccc(OCCN2CCCCC2)cc1)c1c(-c2ccc(O)cc2)sc2cc(O)ccc12`, the result in [4] was inactive.
Turning to `CCOP(=S)(OCC)Oc1cc(C)nc(C(C)C)n1`, the outcome in assay [10] was inactive. Moreover, the Potency entry in assay [8] and in [9] was “inactive” in each case.
`CCCN1CCC[C@@H]2Cc3nc(N)ncc3C[C@H]21`: the call in [2], in assay [3], in assay [4], in assay [6] and in assay [7] was inactive.
Turning to `Cc1cn[nH]c1`, the result in assay [4] was inactive.
Consider `Oc1ccccc1-c1ccccc1`, for which the molecule was called inactive in assay [10]. Further, the Potency entry in [8] and in [9] was “inactive” in each case.
In the case of `N#CC(C#N)=Cc1ccc(O)c(O)c1`, the outcome in [2], in assay [3], in assay [4], in [6] and in assay [7] was inactive.
As for `c1ccc2c(c1)Nc1ccccc1S2`, in [10], the molecule was classed as inactive. The Potency result in assay [8] and in assay [9] was “inactive” in each case.
On to `Oc1ccc(Cl)cc1Cc1ccccc1`, for which, in assay [10], the molecule was classed as inactive. Also, the Potency entry in assay [8] and in assay [9] was “inactive” in each case.
As to `O=c1[nH]c2ccccc2n1C1CCN(CCCC(c2ccc(F)cc2)c2ccc(F)cc2)CC1`, the molecule was classed as inactive in assay [2], in assay [3] and in assay [4].
With `CCCN(CCC)CCc1cccc2c1CC(=O)N2`, the molecule was called inactive in assay [4].
Take `Cc1ccc(S(=O)(=O)N[C@@H](CCCCN)C(=O)CCl)cc1`: the molecule was classed as inactive in assay [2], in [3], in assay [4], in assay [6] and in assay [7].
For the molecule `CC(C)NCC(O)COc1cccc2[nH]ccc12` (stereo not given), the outcome in assay [4] was inactive.
Still for that read-out and setting: under `CN(C)CCC=C1c2ccccc2CCc2ccccc21` stands “inactive”.
For the molecule `COc1cc2c(c(OC)c1OC)-c1ccc(OC)c(=O)cc1[C@@H](NC(C)=O)CC2`, the result in assay [4] and in [7] was inactive.
In the case of `CC(C)[N+](C)(CCOC(=O)C1c2ccccc2Oc2ccccc21)C(C)C`, in assay [4], the molecule was classed as inactive.
On to `Fc1ccc(C(OCCN2CCN(CCCc3ccccc3)CC2)c2ccc(F)cc2)cc1`, for which the molecule was classed as inactive in [2], in assay [3] and in assay [6].
Regarding `CCN(CC)CCOC(=O)C1(C2CCCCC2)CCCCC1`, the molecule was classed as inactive in assay [4].
On to `CN1C[C@H](CNC(=O)OCc2ccccc2)C[C@@H]2c3cccc4c3c(cn4C)C[C@H]21`, for which the molecule was classed as inactive in assay [2], in [3] and in assay [6].
